# Reference: the supplement of paper PMC11417369
# ± gives the standard deviation of the averaged measurements. The full ranking holds about 25,000 sequences; the median of “ln(normalized median fluorescence intensity)” is about 10, and the highest 2% start at about 12. This is one part of a sample in which the highest values are shown more often than they occur.
# System: PfAP2-G AP2 domain (GST-tagged)
# Test: gcPBM binding intensity (ln(normalized median fluorescence intensity)); higher = stronger DNA binding
# Procedure, shortened: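 GST-tagged P. falciparum DNA-binding domains produced in E. coli were incubated for 1 h on an Agilent 4 × 180k array of primer-extended double-stranded 36-bp intergenic genomic probes with negative controls. Binding intensity is the highest Masliner-normalised natural-log median intensity across replicate spots of either probe orientation, with bound protein detected by Alexa488 anti-GST antibody at 488 nm.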
row,Sequence,gcPBM binding intensity (ln)
1,TACACATGTTTAAAATGTACGTTTTATAACACACAC [XGTACX_site8229],11.3 ± 0.82
2,TAAAAATTAAAGTGTACACATATATATATATATATA [CACACA_site4781],11.6 ± 0.97
3,ATGGACTTTTATAGTTGTACATACTATGAGAACTTT [XGTACX_site2800],11.7 ± 0.85
4,GATATTTTTTTCGAAAGTACAAAAAAAAATATTTCC [XGTACX_site4389],11 ± 0.72
5,TTAGTTATTATAATTTGTACACAAATGGTAAAGTAT [XGTACX_site2343],11.2 ± 0.71
6,CATTAATATATATATACATGCACGTTTTAAAAAAAA [TGCATGCA_site875],10.1 ± 0.23
7,CCGCCATTGTACCATCCACACACATATATATATGTA [CACACA_site8866],10.9 ± 0.45
8,AAAATAATAATAAAAAGTACATGTGTATATAATAAA [XGTACX_site754],11.3 ± 0.82
9,ATTCATTTTTTGGGGGGTACACCCTTTTAAACATTT [XGTACX_site4797],11.8 ± 1.3
10,TATATTTTATAAAAAAGTACACATGAAAATGTATTT [XGTACX_site5889],11.5 ± 1.1
11,TAAAATATACAAATTTGTACATATATATGTATGTAT [XGTACX_site1127],10.9 ± 0.38
12,AATTTGAAATAAAGTAGTACAGTATATAAAAATATA [XGTACX_site128],11.8 ± 1.1
13,AGGCACGTGTTATATACACACATAATCAAATAAACT [CACACA_site7852],10 ± 0.11
14,TTATTTTTTTATTCATGTACACAAGAACATTTCATT [XGTACX_site5744],11.3 ± 0.67
15,GACTTTTCATTTATAGTGCAAGTTTTTTTTTTTTTT [GTGCAC_site9698],10.1 ± 0.23
16,TGAAATTTTTATACATGTACAAAATTAAATATAACA [XGTACX_site7324],10.8 ± 0.49
17,TTTTTATTTATATGATACTTATATATATATATATAT [CACACA_negctrl_site462],10.2 ± 0.35
18,AATTTCCTTTTTTAAAGTACACAAAAGTTCACTTTG [XGTACX_site4460],11.6 ± 0.98
19,TATATAAAAATATGTTGTACGCATTTATAAATATAT [XGTACX_site3758],11.6 ± 0.98
20,ATTGATAAATTAACTAGTACACATATAAATATATTA [XGTACX_site2325],11.3 ± 0.93
21,ATATCTTCACTTATATGTACTTACATTTTTTTTTTT [XGTACX_site8696],11.4 ± 0.81
22,AATTAATAAAAAAGGTGTACAGTAAATGCAATAATC [XGTACX_site7956],11.7 ± 0.99
23,GCATGGAACCATATATGTACATATATAAATAAATAA [XGTACX_site4996],11.2 ± 0.63

row,Sequence,gcPBM binding intensity (ln)
1,ATGGACAAGTTAAACGCACACAAATATATACACCCA [CACACA_site8478],10.6 ± 0.39
2,TATATAAACCCACCTACACACACAACGTAAATGCAT [CACACA_site8702],10.2 ± 0.14
3,ACATAAGAACATATTTGTACGTATATAAATTAAATA [XGTACX_site6127],11.4 ± 0.79
4,ATATATATATATAGTAGTACTCTCTCTGTATATATA [XGTACX_site3754],11.3 ± 0.75
5,TATTCAAAGAAAAACTGTACGTGTAGCAAACGTCAT [XGTACX_site7713],11.5 ± 0.83
6,AACACATAAAAAAGGTGTACCATAAAATATACATAC [XGTACX_site4478],11.4 ± 0.76
7,TATAAAAATAAAAAAAGTACACATAAAAATATATAT [XGTACX_site5189],11.5 ± 0.78
8,CTTTAACCTTTTTATTGTACTTTTAATATTTTAAAA [XGTACX_site4457],11.4 ± 0.86
9,TATTTGATAAAAAAAAGTACTAGAATTTCGCTTTTG [XGTACX_site7754],11.1 ± 0.7
10,AATTGAAAAAGAAATTGTACATTTTATTTTTATTAT [XGTACX_site1973],10.9 ± 0.42
11,AACGTGTATTTATATTGTACACATTCATACATCAAA [XGTACX_site3644],11.4 ± 0.95
12,ATGGTAGTGATTAAAAGTACACGTAATTGTAAAAAT [XGTACX_site387],11.7 ± 0.79
13,TATATATATCTGTACACACACACATATAAATAAATA [CACACA_site4405],11.4 ± 1
14,ACAGAAAATAAAATTTGTACATATATAGAATAAAGA [XGTACX_site3014],10.8 ± 0.39
15,AATAATACACAATTTTGTACGTATTTAAAATATATT [XGTACX_site45],11.3 ± 0.87
16,TTTTTTTTTTTAAAATGTACACGTAATTACATATAT [XGTACX_site752],11.4 ± 0.95
17,TTTTTATTTGGTTGTGTACACATATATATATATATA [CACACA_site5844],11.6 ± 0.94
18,TATTCATATTCCAAGTGTACACATAAATCCCTAATA [XGTACX_site4131],11.5 ± 0.9
19,GTTATTCTTAATTTTTGTACACATTTTTATATTATT [XGTACX_site7227],11.4 ± 0.7
20,AAATAATTAAAAAAAAGTACACATGTGACTACATAT [XGTACX_site8767],11.4 ± 0.71
21,ATAATATGAAGAAGCACACTCAATTAAATACAGATA [CACACA_site4690],9.97 ± 0.071
22,ATAAATATCATATATATACACACGTAATACATAATA [CACACA_site4001],9.935 ± 0.092
23,GTATGTATGTATATATGTACACATTATTATTTAATG [XGTACX_site5802],11.6 ± 1

row,Sequence,gcPBM binding intensity (ln)
1,ACAAAATGTAGAAAATGTACAAAATTAACAAAAGAA [XGTACX_site5019],10.7 ± 0.3
2,TATAAATTATATATTTGTACGTATATCACATATATA [XGTACX_site7053],11.3 ± 0.84
3,ATAATTATATATTTATGTACGCATAAATATTTATAT [XGTACX_site5765],11.5 ± 1.2
4,ATATAATAGAAGTGTACACACATATTTATGGGTGTA [CACACA_site5686],11.5 ± 0.91
5,TTTTCTCTAAAAAGGTGTACAACTAATAATGCACTG [XGTACX_site6074],11.7 ± 0.83
6,AAAACTATTAAATGTAGTACATAATTATTGAAATAA [XGTACX_site8716],11.6 ± 0.91
7,AAAATAATATATGTATGTACATATACACATATAGAA [XGTACX_site2218],11.1 ± 0.59
8,TTATACGAAGTACGTACACACACTTATATGTTACTA [CACACA_site4019],11.6 ± 0.94
9,ATATATACCTAAGACACACACATATAGATTTATATA [CACACA_site6498],9.97 ± 0.028
10,AATATTTTTAATTAATGTACATATTTATTATATAAA [XGTACX_site5112],11.2 ± 0.76
11,GAACCGTTTTTATGTAGTACATATGTATATATATAT [XGTACX_site1577],11.6 ± 1.1
12,TAAAATAAAAATTAAAGTACATATGTATATATATAT [XGTACX_site3984],11.1 ± 0.88
13,TTATAAAAATACAGTTAACACACATGTGTATATATA [CACACA_site9257],10.4 ± 0.25
14,TATGTATATATATAAAGTACGCAAATTTATAATAAG [XGTACX_site8744],11.5 ± 0.98
15,ATTAGGCATATTTTCTGTACACAATAATAAAAAAAA [XGTACX_site3957],11.6 ± 0.91
16,TAATATTTATAAAATAGTACACAGAAAAAGCATTTT [XGTACX_site8948],11.4 ± 0.88
17,ATAAACATCGGTAGTACACACATTCATGTACTTGAT [CACACA_site3037],11.8 ± 1
18,TAATATAATAGAAGTGTACACACATATTTATGGGTG [CACACA_site9023],11.6 ± 0.93
19,TCTTTTTGTTCGTGTACACACATGAAATTTATAAAA [CACACA_site1619],11.8 ± 1.1
20,TTCTATATTATATATGCATGTGTTATTCTTATTTTC [TGCATGCA_site92],9.87 ± 0.057
21,ATAAATGAAAAAAAGCGTACATATAAAAAAATATAT [XGTACX_site5063],11.6 ± 1
22,ATATTTATATATAGTAGTACTTTCAATAATTTAAAT [XGTACX_site7276],11.4 ± 0.84
23,AAAAAAAAAAAAACTACACACATACAAATATTTATA [CACACA_site5430],9.875 ± 0.035

row,Sequence,gcPBM binding intensity (ln)
1,AAAACTATATTAATGTGTACACATCAAAATATTAAT [XGTACX_site6767],11.6 ± 0.84
2,TATATTTCAGGGGGGAGTACAAATTTTTTTATATAA [XGTACX_site1600],11.8 ± 0.87
3,TTATAATTGTAAGGTAGTACATATAAATCAAATAAT [XGTACX_site7190],11.5 ± 0.94
4,TTTTTTTTTTTTAGAGTACACACTTTTTTACATTTA [CACACA_site3836],11.4 ± 0.83
5,TTTTTTATGAGGTGGTGTACTTTTTTTTTTTTCTTT [XGTACX_site8550],11.7 ± 0.97
6,ATATTAATATATGTGGCACACATGTGGAGTCCTATT [CACACA_site213],10.7 ± 0.43
7,CGGATCTATAAGTGTACACAATCTAGCGAAAAGTTT [CACACA_site4932],11.6 ± 1
8,AAAATAAAATAAAATACACACATACATACATACAAA [CACACA_site5366],10.01 ± 0.028
9,ATTAAATACATTAACACACACACAAATAAATACATA [CACACA_site5583],10.2 ± 0.25
10,ACCCATTGCTCACGTGCACACATAGAAAAATAATTC [CACACA_site4389],10.8 ± 0.58
11,GTACCTATTTCATACACACACACACCCAAACAAACA [CACACA_site976],10.7 ± 0.51
12,TGCACAAAGTTATGCACACACCTAAAATTAATTTTT [CACACA_site7385],10.05 ± 0.071
13,TATTAAAAATGTTAAGTGCAAAAATAAAAATTGTGG [GTGCAC_site9854],10.2 ± 0.17
14,ATATATATATAATTTGTACACACAAATATGCATATA [CACACA_site9136],11.3 ± 0.88
15,TTAATTAAATATTATACACACAAAAAAATAATTTTA [CACACA_site96],10 ± 0.16
16,AACATTATTTTGTGTACACATTCGGTTATATTATAT [CACACA_site5628],11.8 ± 1
17,AAATATTATGTACGCACACACATTTTTGATATATAA [CACACA_site7755],11.5 ± 0.88
18,AATGATTGATTTTATTGTACGTACTCGGAATATGGT [XGTACX_site4976],11.8 ± 1
19,ATATATATATACATATGTACATATATATTTATACAT [XGTACX_site2463],11 ± 0.58
20,TTATTATGCTGAGTACGTACTTATATAAGAATAGCA [XGTACX_site2955],11.8 ± 1
21,ATTATTAAAATGATATGTACGCACATAATATACATA [XGTACX_site3236],11.6 ± 0.94
